According to ChEMBL document CHEMBL3988442, “University of Dundee, Small-Polar-MMV Screening Library” (2021):
For some assays here: Results with a measured potency or affinity are listed apart.

Columns and labels:
Parameters in all cases: scale not given: direction of the effect not stated beside the values
[1] = biological target: Protein translocase subunit SecA (Escherichia coli (strain K12)) (UniProt P10408); experiment: Assay to Identify E. coli SecA ATPase Inhibitors; assay type: functional; conditions: 30 µM
[2] = biological target: T1, Ubiquitin-activating enzyme e1, putative (Leishmania donovani (strain BPK282A1)) (UniProt E9BSI1); experiment: Leishmania donovani Ubiquitin Activating Enzyme (LdE1); assay type: functional; conditions: 30 µM
T1 sequence (whole entry): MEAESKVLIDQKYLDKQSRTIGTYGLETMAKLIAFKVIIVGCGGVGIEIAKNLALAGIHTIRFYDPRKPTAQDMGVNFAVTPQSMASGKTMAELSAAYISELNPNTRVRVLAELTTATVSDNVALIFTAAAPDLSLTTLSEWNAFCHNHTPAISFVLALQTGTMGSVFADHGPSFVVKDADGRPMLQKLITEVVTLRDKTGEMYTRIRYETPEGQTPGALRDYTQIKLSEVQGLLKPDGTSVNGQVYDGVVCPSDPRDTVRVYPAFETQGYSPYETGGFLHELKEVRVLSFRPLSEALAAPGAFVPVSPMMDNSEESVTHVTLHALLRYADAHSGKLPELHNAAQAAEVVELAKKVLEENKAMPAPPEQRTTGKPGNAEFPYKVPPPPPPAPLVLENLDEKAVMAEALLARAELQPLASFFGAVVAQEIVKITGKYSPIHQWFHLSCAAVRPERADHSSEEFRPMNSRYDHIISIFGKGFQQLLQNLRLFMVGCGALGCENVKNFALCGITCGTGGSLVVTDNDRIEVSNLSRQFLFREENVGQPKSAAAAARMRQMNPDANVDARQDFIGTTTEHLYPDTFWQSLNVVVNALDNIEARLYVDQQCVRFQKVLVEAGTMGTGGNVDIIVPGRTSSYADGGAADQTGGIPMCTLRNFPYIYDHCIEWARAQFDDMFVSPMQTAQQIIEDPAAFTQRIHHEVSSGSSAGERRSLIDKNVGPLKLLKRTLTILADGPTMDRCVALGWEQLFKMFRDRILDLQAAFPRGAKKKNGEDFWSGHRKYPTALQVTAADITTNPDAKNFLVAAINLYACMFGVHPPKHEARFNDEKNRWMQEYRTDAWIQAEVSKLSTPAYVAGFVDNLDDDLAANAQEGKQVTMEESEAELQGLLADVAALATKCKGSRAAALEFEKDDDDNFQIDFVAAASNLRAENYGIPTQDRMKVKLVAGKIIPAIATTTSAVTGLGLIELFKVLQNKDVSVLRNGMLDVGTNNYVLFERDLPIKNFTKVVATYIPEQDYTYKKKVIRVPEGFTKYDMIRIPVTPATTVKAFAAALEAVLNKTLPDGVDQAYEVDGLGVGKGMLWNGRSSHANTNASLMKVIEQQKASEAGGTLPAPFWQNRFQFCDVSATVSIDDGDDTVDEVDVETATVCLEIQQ

[3] = biological target: AMP-activated protein kinase, AMPK (Homo sapiens) (UniProt P54646+O43741+P54619+Q9UGJ0+Q9Y478+Q13131+Q9UGI9); experiment: AMP-dependent Kinase enzyme assay. An in vitro enzyme assay that detects ADP turnover that is directly proportional to AMPK activity. This uses naive AMPK that is activated during the assay with MK-8722; assay type: functional; conditions: 30 µM
[4] = biological target: Sialic acid-binding Ig-like lectin 9 (Homo sapiens) (UniProt Q9Y336); experiment: Hs-Siglec9 ALPHAscreen SOP 20170721; conditions: 10 µM
[5] = test system: Trypanosoma cruzi; experiment: Trypanosoma cruzi phosphomannomutase and mannose-1-phosphate guanylyltransferase assay; assay type: functional; conditions: 10 µM
[6] = biological target: T2, Arginase-2, mitochondrial (Homo sapiens) (UniProt P78540); experiment: in vitro enzyme assay to detect the production of urea directly proportional to the activity of Arginase II; assay type: functional; conditions: 33.3 µM; also: in the data most compounds retested in dose-response had high values
T2 sequence (whole entry): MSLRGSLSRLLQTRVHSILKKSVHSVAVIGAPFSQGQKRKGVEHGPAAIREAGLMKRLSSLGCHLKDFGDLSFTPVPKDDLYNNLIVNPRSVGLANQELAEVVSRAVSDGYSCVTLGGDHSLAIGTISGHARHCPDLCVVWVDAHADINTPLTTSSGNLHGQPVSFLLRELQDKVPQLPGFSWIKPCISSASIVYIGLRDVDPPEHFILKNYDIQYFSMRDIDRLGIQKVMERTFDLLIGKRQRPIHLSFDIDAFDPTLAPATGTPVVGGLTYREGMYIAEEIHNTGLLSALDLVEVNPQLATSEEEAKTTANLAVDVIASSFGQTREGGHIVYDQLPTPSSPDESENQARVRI

[7] = biological target: T3, Proteasome subunit beta (Trypanosoma cruzi) (UniProt O96673); experiment: Trypanosoma cruzi proteasome chymotrypsin-like activity (TcProtChymo) assay.; also: in the data most compounds retested in dose-response had high values; assay type: functional; conditions: 9.37 µM
T3 sequence (whole entry): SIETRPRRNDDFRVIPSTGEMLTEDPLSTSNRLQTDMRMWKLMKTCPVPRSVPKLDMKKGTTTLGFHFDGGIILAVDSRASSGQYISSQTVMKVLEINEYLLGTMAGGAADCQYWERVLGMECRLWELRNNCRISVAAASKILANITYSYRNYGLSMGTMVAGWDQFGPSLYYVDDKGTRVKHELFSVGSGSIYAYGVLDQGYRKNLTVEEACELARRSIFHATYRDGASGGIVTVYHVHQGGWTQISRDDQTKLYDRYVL

[8] = organism: Homo sapiens; experiment: To identify inhibition of the IFN signalling (Jak-Stat) pathway via expression of an eGFP reporter gene under the control of an IFN-stimulated response element (ISRE) containing MxA promoter.; assay type: functional; conditions: 30 µM
[9] = biological target: T4, Tyrosyl-tRNA synthetase, putative (Trypanosoma cruzi (strain CL Brener)) (UniProt Q4DSP6); experiment: Trypanosoma cruzi tyrosyl tRNA synthetase (TcYRS) _High Tyrosine SOP; assay type: functional; conditions: 30 µM; also: in the data most compounds retested in dose-response had high values
T4 sequence (whole entry): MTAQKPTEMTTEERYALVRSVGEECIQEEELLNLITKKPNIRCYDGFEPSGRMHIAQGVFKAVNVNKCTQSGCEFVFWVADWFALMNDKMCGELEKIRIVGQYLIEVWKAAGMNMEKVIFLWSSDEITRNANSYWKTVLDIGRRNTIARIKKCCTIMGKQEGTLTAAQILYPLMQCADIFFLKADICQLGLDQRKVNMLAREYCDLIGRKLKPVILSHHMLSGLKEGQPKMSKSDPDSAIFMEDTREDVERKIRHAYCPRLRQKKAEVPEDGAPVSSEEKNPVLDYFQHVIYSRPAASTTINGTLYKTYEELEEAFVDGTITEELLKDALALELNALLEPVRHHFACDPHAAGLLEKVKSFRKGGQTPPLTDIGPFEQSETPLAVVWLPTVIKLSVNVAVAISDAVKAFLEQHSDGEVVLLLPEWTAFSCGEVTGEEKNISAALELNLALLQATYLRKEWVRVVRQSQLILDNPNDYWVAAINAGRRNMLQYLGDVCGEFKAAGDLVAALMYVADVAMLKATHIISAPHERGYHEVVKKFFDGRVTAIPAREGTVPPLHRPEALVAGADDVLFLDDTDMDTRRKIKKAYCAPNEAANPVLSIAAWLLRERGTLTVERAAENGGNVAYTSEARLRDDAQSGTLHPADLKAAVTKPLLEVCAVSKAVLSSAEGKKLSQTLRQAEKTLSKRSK

[10] = biological target: T4, Tyrosyl-tRNA synthetase, putative (Trypanosoma cruzi (strain CL Brener)); experiment: Trypanosoma cruzi tyrosyl tRNA synthetase (TcYRS) SOP; assay type: functional; conditions: 30 µM
[11] = biological target: Chromo domain-containing protein 1 (Saccharomyces cerevisiae (strain ATCC 204508 / S288c) (Baker's yeast)) (UniProt P32657); experiment: ScCHD-1 Enzyme Inhibition Assay; assay type: functional; conditions: 30 µM; also: in the data most compounds retested in dose-response had high values
Chromo domain-containing protein 1 (Saccharomyces cerevisiae (strain ATCC 204508 / S288c) (Baker's yeast)), sequence (P32657 whole entry, the tested form may be a part): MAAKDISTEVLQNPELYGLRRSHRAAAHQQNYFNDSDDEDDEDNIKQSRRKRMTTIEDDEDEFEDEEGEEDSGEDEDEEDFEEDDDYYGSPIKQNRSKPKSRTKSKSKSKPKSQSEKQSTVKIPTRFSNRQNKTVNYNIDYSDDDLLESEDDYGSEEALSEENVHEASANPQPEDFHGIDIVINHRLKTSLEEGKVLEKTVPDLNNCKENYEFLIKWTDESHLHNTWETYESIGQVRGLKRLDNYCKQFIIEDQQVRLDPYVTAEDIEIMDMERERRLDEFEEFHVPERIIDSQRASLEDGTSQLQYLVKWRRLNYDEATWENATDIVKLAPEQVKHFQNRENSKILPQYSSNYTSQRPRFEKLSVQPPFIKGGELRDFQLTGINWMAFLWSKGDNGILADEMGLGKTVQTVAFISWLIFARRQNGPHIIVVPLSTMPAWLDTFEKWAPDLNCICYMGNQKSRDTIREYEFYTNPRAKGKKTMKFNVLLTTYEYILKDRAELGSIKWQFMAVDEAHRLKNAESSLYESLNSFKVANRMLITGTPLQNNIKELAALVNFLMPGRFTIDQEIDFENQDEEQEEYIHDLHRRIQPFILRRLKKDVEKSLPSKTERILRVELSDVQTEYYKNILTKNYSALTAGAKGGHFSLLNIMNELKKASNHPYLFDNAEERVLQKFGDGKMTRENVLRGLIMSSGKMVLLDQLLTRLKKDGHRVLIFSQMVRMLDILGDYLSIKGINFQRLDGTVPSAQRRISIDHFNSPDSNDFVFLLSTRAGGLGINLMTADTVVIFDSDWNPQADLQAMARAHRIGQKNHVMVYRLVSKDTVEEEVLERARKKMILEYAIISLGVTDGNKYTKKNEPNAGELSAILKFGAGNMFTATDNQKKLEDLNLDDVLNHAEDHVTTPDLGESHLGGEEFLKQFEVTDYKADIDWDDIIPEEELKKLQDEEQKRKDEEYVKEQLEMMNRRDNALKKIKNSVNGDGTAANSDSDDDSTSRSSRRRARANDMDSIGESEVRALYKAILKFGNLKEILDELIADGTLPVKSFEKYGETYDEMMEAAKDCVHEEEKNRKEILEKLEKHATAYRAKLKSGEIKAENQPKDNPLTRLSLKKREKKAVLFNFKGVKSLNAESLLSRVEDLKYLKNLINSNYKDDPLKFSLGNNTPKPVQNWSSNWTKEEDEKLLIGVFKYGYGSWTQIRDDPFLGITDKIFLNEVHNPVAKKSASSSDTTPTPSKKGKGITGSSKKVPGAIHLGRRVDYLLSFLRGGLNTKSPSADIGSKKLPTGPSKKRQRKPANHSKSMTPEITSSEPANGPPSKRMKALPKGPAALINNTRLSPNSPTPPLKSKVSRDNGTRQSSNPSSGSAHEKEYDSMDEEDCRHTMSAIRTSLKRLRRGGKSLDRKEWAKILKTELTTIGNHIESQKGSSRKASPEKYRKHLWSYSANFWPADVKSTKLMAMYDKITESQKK

Sialic acid-binding Ig-like lectin 9 (Homo sapiens), sequence (Q9Y336 whole entry): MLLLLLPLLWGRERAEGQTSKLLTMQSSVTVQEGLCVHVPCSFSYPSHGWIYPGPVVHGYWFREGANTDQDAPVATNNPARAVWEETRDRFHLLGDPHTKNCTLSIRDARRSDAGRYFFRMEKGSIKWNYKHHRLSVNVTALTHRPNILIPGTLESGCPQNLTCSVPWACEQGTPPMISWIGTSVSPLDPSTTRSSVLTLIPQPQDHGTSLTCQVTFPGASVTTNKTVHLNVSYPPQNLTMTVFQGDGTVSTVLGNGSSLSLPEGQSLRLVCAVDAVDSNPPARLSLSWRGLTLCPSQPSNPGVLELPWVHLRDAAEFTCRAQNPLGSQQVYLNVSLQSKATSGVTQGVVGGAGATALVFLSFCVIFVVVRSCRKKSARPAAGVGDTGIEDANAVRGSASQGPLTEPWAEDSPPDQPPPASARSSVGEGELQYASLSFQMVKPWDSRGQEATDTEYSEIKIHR
Protein translocase subunit SecA (Escherichia coli (strain K12)), sequence (P10408 whole entry): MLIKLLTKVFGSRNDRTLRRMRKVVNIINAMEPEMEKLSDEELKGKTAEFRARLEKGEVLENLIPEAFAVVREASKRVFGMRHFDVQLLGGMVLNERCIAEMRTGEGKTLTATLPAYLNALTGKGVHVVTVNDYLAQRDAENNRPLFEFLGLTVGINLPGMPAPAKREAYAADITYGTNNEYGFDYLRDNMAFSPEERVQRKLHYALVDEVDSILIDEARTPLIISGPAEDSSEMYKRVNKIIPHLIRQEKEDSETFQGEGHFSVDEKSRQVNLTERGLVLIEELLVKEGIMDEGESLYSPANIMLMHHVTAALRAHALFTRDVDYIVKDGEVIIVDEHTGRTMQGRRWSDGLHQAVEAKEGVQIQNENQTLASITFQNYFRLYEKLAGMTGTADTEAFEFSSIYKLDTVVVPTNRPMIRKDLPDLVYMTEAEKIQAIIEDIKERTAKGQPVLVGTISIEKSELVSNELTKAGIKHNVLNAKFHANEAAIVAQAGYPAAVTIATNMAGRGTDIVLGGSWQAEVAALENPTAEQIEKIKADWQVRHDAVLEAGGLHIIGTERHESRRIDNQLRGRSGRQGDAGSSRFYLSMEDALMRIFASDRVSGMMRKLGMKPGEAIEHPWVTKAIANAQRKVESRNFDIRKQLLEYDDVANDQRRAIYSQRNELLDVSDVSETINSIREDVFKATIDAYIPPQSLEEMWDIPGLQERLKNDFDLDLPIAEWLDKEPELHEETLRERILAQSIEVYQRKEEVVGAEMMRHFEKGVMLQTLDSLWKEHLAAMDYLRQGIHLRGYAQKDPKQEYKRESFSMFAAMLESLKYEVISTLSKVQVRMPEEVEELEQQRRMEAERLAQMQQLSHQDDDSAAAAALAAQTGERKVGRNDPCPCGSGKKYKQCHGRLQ

Row | Structure (SMILES) | Percent Effect [1] [%] | Percent Effect [2] [%] | Percent Effect [3] [%] | Percent Effect [4] [%] | Percent Effect [5] [%] | Percent Effect [6] [%] | Percent Effect [7] [%] | Percent Effect [8] [%] | Percent Effect [9] [%] | Percent Effect [10] [%] | Percent Effect [11] [%]
1 | CC(C)(C)n1ncc2c1CCCC2NCc1cccc2c1OCO2 (configuration not stated) | -2.65 | -1.27 | 2.85 | 2.62 | -4.41 | 6.24 | 10.1 | 12.2 | 1.04 | -5.06 | -10.4
2 | Cc1cnn(C2CCCN(C(=O)c3cc(C)sc3C)C2)c1 (configuration not stated) | 2.61 | 7.89 | 4.46 | -9.37 | -4.97 | 1.18 | 18.7 | -4.44 | 5.32 | 7.79 | -5.57
3 | O[C@H]1[C@H](n2cc(-c3cccnc3)nn2)c2ccccc2C12CCNCC2 | -1.28 | 4.17 | -0.513 | 14.2 | 2.82 | 12.4 | 3.86 | -3.37 | 3.16 | 10.3 | -3.88
4 | CC(=O)c1c(F)cccc1N1CCC(Cc2cccnc2)CC1 | -2.45 | 8.22 | -4.3 | 3.69 | 6.15 | 2.4 | -1.46 | 57.7 | 7.29 | 13.6 | -9.38
5 | Cc1cc(C)n(CC(C)CNC(=O)[C@@H](C)NC(=O)OC(C)(C)C)n1 (some centres not stated) | -2.44 | 7.89 | 3.79 | 1.85 | 0.487 | -5.92 | 17.7 | -12.5 | 4.25 | 13 | -2.31
6 | Cc1nnc(CN2CCC(N(C)Cc3nnc(C4CC4)n3C)C2)o1 (configuration not stated) | -3.08 | 16.2 | -9.74 | -7.84 | -6.32 | -1.2 | 5.04 | 20.7 | 4.43 | 11.1 | -4.72
7 | Cc1ccc(C)c(NC(=O)Nc2c[nH]c(=O)[nH]c2=O)c1 | 3.77 | 13 | -1.87 | -3.33 | -4.44 | 11 | 4.7 | 7.57 | 2.12 | 3.85 | -8.57
8 | CC(C)Oc1ncnc2c1CCN(C(=O)c1cccn1C)CC2 | -3.69 | 13.3 | 9.51 | -7.87 | -4.53 | -3.03 | 11.2 | 9.21 | 2.13 | 8.97 | -0.243
9 | CC(C)Oc1cccc(C(O)CNC(=O)CCc2ccncc2)c1 (configuration not stated) | -3.24 | -5.48 | 2.43 | 13.4 | -3.97 | -7.58 | 3.85 | 0.683 | 1.04 | 3.7 | 5.03
10 | CCc1nc(CN(C)CC(c2cccs2)N2CCOCC2)no1 (configuration not stated) | -2.58 | 27 | -3.84 | -3.75 | 1.76 | -2.4 | 10.6 | 13.9 | 6.93 | 23.2 | -7.57
11 | Cc1cnn(CC2CCCN2Cc2cc(=O)n3ccccc3n2)c1 (configuration not stated) | -4.27 | -2.7 | -0.318 | -1.03 | 2.05 | 2.73 | 16.7 | -16.2 | 7.53 | 8.64 | -4.06
12 | c1ccc(OCCCNCCn2cccn2)cc1 | -4.38 | 1.27 | -0.45 | 4.63 | 4 | -2.8 | 3.94 | -1.21 | 5.21 | 10.1 | -18.9
13 | CC(=O)N1CCn2c(COCc3csc(C)n3)cnc2C1C (configuration not stated) | -5.84 | 18.7 | -3.96 | 4.19 | 4.05 | -55.7 | 9.57 | 7.41 | -10.4 | 15 | -9.91
14 | Cc1ccccc1CN1CCC2(COCc3cnc(N(C)C)nc32)C1 (configuration not stated) | -1.75 | 2.74 | -2.35 | 15.2 | 8.73 | -2 | 8.65 | 19.6 | 9.38 | 13.6 | -2.3
15 | CCNC(=O)c1ccc2c(c1)nc1n2CCN(Cc2ccco2)C1 | -1.58 | 2.63 | 10.5 | 1.2 | -0.0974 | -4.73 | 13.7 | 8.32 | 0 | 0 | -5.62
16 | Cc1cc(F)ccc1CNCCn1cccn1 | -2.76 | -1.39 | -3.57 | 0.503 | 5.15 | -0.883 | 8.95 | 1.75 | 1.05 | 2.56 | -0.034
17 | COCC(NC(=O)c1cc[nH]n1)c1cccc(C(F)(F)F)c1 (configuration not stated) | -5.2 | 16.4 | -2.13 | 16 | 3.92 | 0.455 | 6.03 | 15.4 | 4.3 | 7.5 | -5.07
18 | c1cnn(CC2CCCCN2c2ncnc3sccc23)c1 (configuration not stated) | -7.65 | -5.33 | 0.901 | 5.7 | -2.63 | -1.56 | 6.45 | 29.1 | -0.546 | -1.24 | -3.05
19 | Cc1nc(CN2CCC3(CCCN(Cc4cnn(C)c4)C3)C2=O)cs1 (configuration not stated) | 2.6 | 10.7 | -6.96 | 4.34 | -5.79 | -57.2 | 10.3 | -6.36 | 3.12 | 10 | -5.7
20 | O=C(CO[C@@H]1CC[C@H]2[C@H]1OCCN2CC1CCOCC1)N1CCCC1 | -4.19 | 0 | 2.42 | -1.24 | -3.12 | 2.08 | 11.1 | 2.51 | 8.91 | 8.54 | 1.37
21 | CCCS(=O)(=O)N1CCC(NC(=O)c2ccc(Cl)s2)CC1 | -0.0871 | 2.67 | -1.87 | 5.67 | 5.16 | 9.9 | 3.14 | -1.58 | 8.2 | 16.1 | -3.77
22 | Cn1cc(CN2CCCC3(CCN(c4nncs4)C3)C2)cn1 (configuration not stated) | -9.67 | 2.7 | 2.26 | -4.09 | -2.83 | -1.24 | 1.97 | -4.18 | 1.07 | 6.17 | -0.679
